TRPV1 PAM – HTS Assay for Compounds that Act as Potentiators of the Vanilloid Receptor 1 | Transient receptor potential cation channel subfamily V member 1 (Homo sapiens), Q8NER1 | TRPV1-expressing cells, Fluo-8 calcium influx, capsaicin EC20 potentiation | potentiation, % at 8.33 µM | 320,000 tested, 0.02% active | AID 540277, 2011; in the data active = potentiation above about 80%; inconclusive = between about 30% and that limit; also: 0% is about no effect
Target sequence (Q8NER1 whole entry, looked up): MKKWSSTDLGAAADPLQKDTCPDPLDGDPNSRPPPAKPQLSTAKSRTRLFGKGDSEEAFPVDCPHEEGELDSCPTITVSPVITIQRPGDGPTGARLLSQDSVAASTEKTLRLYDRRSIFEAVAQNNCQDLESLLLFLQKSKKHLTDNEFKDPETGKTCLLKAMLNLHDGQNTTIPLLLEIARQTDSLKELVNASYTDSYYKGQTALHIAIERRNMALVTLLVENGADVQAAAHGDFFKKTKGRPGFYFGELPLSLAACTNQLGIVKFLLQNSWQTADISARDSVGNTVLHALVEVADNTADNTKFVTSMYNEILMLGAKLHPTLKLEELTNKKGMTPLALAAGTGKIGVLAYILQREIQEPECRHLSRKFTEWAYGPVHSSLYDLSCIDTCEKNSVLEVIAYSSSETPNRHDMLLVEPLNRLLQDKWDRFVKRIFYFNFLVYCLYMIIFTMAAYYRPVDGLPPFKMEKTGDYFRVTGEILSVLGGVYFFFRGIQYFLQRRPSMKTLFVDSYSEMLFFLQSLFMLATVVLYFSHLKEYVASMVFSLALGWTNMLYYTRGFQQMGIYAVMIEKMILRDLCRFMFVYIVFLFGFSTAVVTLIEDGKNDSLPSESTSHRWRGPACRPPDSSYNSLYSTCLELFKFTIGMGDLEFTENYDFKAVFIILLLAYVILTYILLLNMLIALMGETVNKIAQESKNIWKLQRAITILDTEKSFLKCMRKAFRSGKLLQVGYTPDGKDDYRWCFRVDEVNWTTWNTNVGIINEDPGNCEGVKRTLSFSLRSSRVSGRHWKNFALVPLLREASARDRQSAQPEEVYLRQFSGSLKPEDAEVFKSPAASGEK
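Fluo-8 calcium influx in TRPV1-expressing cells, kinetic read (ex 480/em 520 nm). Compound added and read 3 min for agonist activity, followed by capsaicin at EC20 final and 2 min further read for enhancement.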
ELG1 repair inh – qHTS screen for small molecules that inhibit ELG1-dependent DNA repair in human embryonic kidney (HEK293T) cells expressing luciferase-tagged ELG1; HEK293T ELG1-luciferase reporter, luminescence, 16 h; DNA damage induced by 5-fluorouridine; Potency, µM (titrated, usually from 46.1 µM), for inactives: at the top dose activity change, negative = inhibition, most hits filed as inhibitors; 330,000 tested, 2.3% active; also: potency is read from the fitted curve at half-maximal effect; % is scaled to controls: 0 for no effect and ±100 for the full control effect; nearly all actives have a fitted effect of over 55% in size
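HEK293T cells expressing luciferase-tagged ELG1 (2,000/well) received 5-Fluorouridine plus compound or DMSO for 16 hr at 37 °C. Luciferase was read by ONE-Glo luminescence after 30 min at room temperature.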
TRPV1 ag – HTS Assay for Compounds that Act as Agonists of the Vanilloid Receptor 1 | activation, % at 8.33 µM | AID 540275, 2011 | TRPV1-expressing cells, Fluo-8 calcium influx, agonist mode | 320,000 tested, 0.19% active; in the data active = activation above about 80%; inconclusive = between about 30% and that limit; also: 0% is about no effect
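Cells expressing TRPV1 were dye-loaded with Fluo-8 and read kinetically: 10 s baseline, 3 min after compound (agonist portion), then 2 min after EC20 capsaicin (allosteric enhancer portion). Calcium-bound dye fluorescence at 480/520 nm.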
FUS suppressor – qHTS for Suppressors of FUS Proteinopathy: Primary screen using FUS-linked yeast assay; S. cerevisiae FUS-expressing, growth rescue, OD600, 24 h; Potency, µM (highest dose often 76.6 µM), most hits filed as activators; 390,000 tested, 0.24% active; AID 1347120, 2019;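 also: potency is read from the fitted curve at half-maximal effect; plate controls were DMSO vehicle for no effect and reference control for full effect; nearly all actives have a fitted effect of over 55% in size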
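Compound concentration series was pinned onto galactose-induced FUS-expressing yeast seeded at OD 0.005. Plates sat 24hr at 30C; absorbance at 600 nm gave growth. DMSO served as background control.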
Giardia kill – Small Molecules that selectively kill Giardia lamblia: qHTS. Giardia lamblia trophozoite viability. activity change, % at 7.66 µM, hits read low. 340,000 tested, 0.15% active; in the data active = activity change below about -80%; inconclusive = between about -30% and that limit;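 also: parasites exposed to compound for two days anaerobically before the ATP read; % is scaled to controls: 0 for no effect and ±100 for the full control effect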
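Killing of trophozoites was scored by loss of ATP luminescence after a 48 hrs anaerobic exposure to compounds at 37 deg C, using 100 cells per well.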
* marks the source's active call; other numbers are inactive results; i = inactive; ? = inconclusive; · = not tested or not shown. Compounds with a hit are over-represented: about 2.3% of the library has one in this group of screens. Unless noted, calls follow the shape of the dose curve; as a rule, active = well fitted curve in the direction sought with a large enough effect; inconclusive = small, poorly fitted or top-dose-only effect, or another doubt; inactive = no such curve, though single readings can be large; an effect the other way counts as inactive or inconclusive.

SMILES | TRPV1 PAM | ELG1 repair inh | TRPV1 ag | FUS suppressor | Giardia kill
O=C(NC(=S)N1CCN(C/C=C/c2ccccc2)CC1)c1ccc(Cl)nc1 | -1 | 18µM* | 2 | i | ?
COc1ccc(NC(=O)C2CCN(C3=NS(=O)(=O)C(c4ccc(C)c(C)c4)=C3C)CC2)c(OC)c1 | · | · | · | i | ·
COc1ccc(CCNc2ncnc3cc(OC)c(OC)cc23)cc1OC | 2 | 8.2µM* | 3 | i | 11
COc1ccc(S(=O)(=O)N(CC(=O)Nc2cccc(C)c2)c2ccc(C)cc2)cc1OC | · | · | · | i | ·
COC(=O)c1ccc(C(=O)OC)c(NC(=O)N2CC3CCCN3c3ccccc32)c1 (configuration not stated) | · | · | · | i | ·
Cc1ccc(NC(=O)CNc2ccc(Cl)c(Cl)c2)cc1S(=O)(=O)N(C)C | 11 | -19% | -8 | · | -1
Cc1ccc(NC2=C/C(=N/S(=O)(=O)c3cccs3)c3ccccc3C2=O)cc1C | -4 | ? | 5 | · | -9
CN(Cc1ccccc1)C(=O)COC(=O)c1cc([N+](=O)[O-])ccc1N1CCOCC1 | 2 | -1% | 2 | i | -3
N#CCCn1cc(/C=N/NC(N)=S)c(-c2ccc(-c3ccccc3)cc2)n1 | 2 | 26µM* | -2 | ? | 21
O=C(Nc1cc(=O)c2ccccc2o1)N1CCOCC1 | 6 | 5.8µM* | 0 | i | -28
COc1cc(C(=O)ON=C2C3CC4CC(C3)CC2C4)cc(OC)c1OC | 3 | 23µM* | ? | i | 37
CCOc1ccccc1NC(=O)c1ccc(F)c(S(=O)(=O)NCc2ccc3c(c2)OCO3)c1 | · | · | · | i | ·
O=C1c2ccccc2C(=O)N1CCCCSc1nc2ccccc2c(=O)n1CCCN1CCOCC1 | -21 | 21µM* | 28 | i | 8
Cc1ccc2[nH]c(=O)c(CN(CCc3ccccc3)C(c3nnnn3Cc3ccco3)C(C)C)cc2c1 (configuration not stated) | 6 | 18µM* | 14 | i | 1
O=C(/C=C/c1ccc([N+](=O)[O-])s1)N1CCN(c2ccccc2)CC1 | -10 | 0% | 15 | i | ?
COc1ccc(C(C)=O)cc1CSc1nnc(Nc2ccc(C)cc2)s1 | 5 | ? | 0 | i | 9
COc1cc(/C=N/Nc2nc3c(c(=O)n(C)c(=O)n3C)n2Cc2ccccc2)ccc1OC(=O)c1ccco1 | 5 | 18µM* | -4 | · | 7
O=C(Nc1cc(=O)c2ccccc2o1)N1CCCCC1 | -17 | 15µM* | ? | i | -12
CCCCn1c(SCC(=O)Nc2cc(NC(=O)c3ccco3)ccc2C)nc2ccccc2c1=O | · | 16µM* | · | 32µM* | -9
Cn1nc(-c2ccc(C(=O)Nc3ccc(F)cc3)cc2)c2ccccc2c1=O | -7 | 7.3µM* | 11 | i | 5
Cc1cc(C)cc(NC(=O)CSc2nc3c(oc4ccccc43)c(=O)n2-c2ccccc2F)c1 | · | · | · | i | ·
COc1cc2ncnc(NCCc3ccccc3)c2cc1OC | -7 | ? | 7 | i | -19
O=C(Nc1ccc(N2CCN(C(=O)c3ccc(Cl)cc3)CC2)cc1)c1cccs1 | 8 | 3% | 7 | i | 21
CCN(CC)c1nc(-c2ccccn2)nc(-c2ccccc2)c1C#N | -15 | 12µM* | ? | i | 10
COc1ccccc1N(C)S(=O)(=O)c1ccc(C(=O)NC2CCCCC2)cc1 | -26 | 23µM* | ? | · | 24
SMILES | TRPV1 PAM | ELG1 repair inh | TRPV1 ag | FUS suppressor | Giardia kill
COc1cc(NC(=O)c2ccccc2)c(C)cc1NC(=O)CSc1nnc(-c2ccccc2F)n1-c1ccc(C)cc1 | · | · | · | 10µM* | ·
COc1ccc(OC)c(/C=N/NC(=O)c2cc3c(OC)cc(OC)cc3[nH]2)c1 | -8 | 21µM* | 3 | i | 2
COc1cc(CN(C(=O)COc2ccccc2Cl)c2ccccn2)cc(OC)c1OC | · | · | · | i | ·
NS(=O)(=O)c1ccc(CCNC(=O)C2CCN(S(=O)(=O)c3cnc[nH]3)CC2)cc1 | -8 | ? | 2 | 25µM* | 14
Cc1ccc(NC(NC(=O)OCCn2c([N+](=O)[O-])cnc2C)C(Cl)(Cl)Cl)cc1 (configuration not stated) | 10 | 8% | 0 | · | ·
CCc1nn2c(=O)c(S(=O)(=O)Nc3ccc(C)cc3C)c(C)nc2s1 | · | · | · | i | ·
COc1ccc(-n2nnnc2S(=O)(=O)Cc2ccc(C(=O)O)cc2)cc1 | 1 | ? | 6 | i | -5
COc1cc(NC(=O)C(CC(C)C)NS(=O)(=O)c2ccc3c(c2)oc(=O)n3C)c(C(=O)O)cc1OC (configuration not stated) | · | · | · | i | ·
Cc1cc(C(=O)CSc2nnc(Nc3ccccc3)s2)c(C)n1CC1CCCO1 (configuration not stated) | 5 | 18µM* | 1 | ? | -4
COc1ccc(C(=O)/C=C/c2cc(OC)c(O)c(OC)c2)c(F)c1 | 1 | 8.2µM* | ? | i | -18
Fc1ccc(-n2nnnc2-c2cnc(-c3cccs3)nc2C(F)(F)F)cc1 | -17 | 21µM* | -4 | i | -1
COc1ccc(N2CCc3c(C)nc4c(OC)cccc4c32)cc1 | 4 | ? | -7 | i | 5
COC(=O)C1=C(C)N(Cc2ccccc2)C(=NCc2cccc(C(F)(F)F)c2)N[C@H]1c1cccc(C(F)(F)F)c1 | -20 | 18µM* | 18 | ? | -6
CC1CC(Nc2ccccc2)c2ccccc2N1C(=O)c1cccnc1 (configuration not stated) | 8 | 16µM* | -2 | i | 0
CSc1cccc(NS(=O)(=O)c2ccc3[nH]cc(C(=O)N4CCCCCC4)c(=O)c3c2)c1 | · | · | · | i | ·
COc1ccc(OC)c(NC(=O)CSc2nccn2-c2cc(C)cc(C)c2)c1 | · | · | · | i | ·
Cc1ccc2nc(-c3cccc(SC4CCCCC4)c3)c(NCc3ccccc3)n2c1 | · | 26µM* | · | i | -1
Cc1cc(=O)[nH]c2nnc(SCc3cccc(C(F)(F)F)c3)n12 | · | · | · | i | ·
Cc1ccc2[nH]c3c(N4CCN(Cc5ccccc5)CC4)ncnc3c2c1 | -16 | ? | ? | i | 18
O=C(NCCc1ccc(O)c(O)c1)C1COc2ccccc2O1 (configuration not stated) | -32 | -19% | 89* | i | 9
Cc1ccc(C)c(Nc2c([N+](=O)[O-])c(=O)oc3ccccc23)c1 | 1 | 21µM* | 3 | i | -8
Cc1cccc2cc(CN(CC3CCCO3)C(=S)Nc3ccccc3)c(=O)[nH]c12 (configuration not stated) | -16 | 16µM* | 2 | · | 8

From PubChem BioAssay
